# Compounds with a hit are over-represented: about 3% of the library has one in this group of screens.
# MITF TRPM1 inh = reduces MITF-dependent TRPM1 promoter luciferase signal; hit rate 0.83% among 330,000; inhibition, % at 12.5 µM; AID 488899; SK-MEL-5 TRPM1 promoter luciferase, 24 h;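 active means mean inhibition across replicates of 60% or more, whatever share of single replicates reaches that level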
# CF NFkB block = blocks PAF-induced NF-kB reporter in cystic fibrosis cells | KKLEB NF-kB-GFP reporter, GFP fluorescence overnight | inhibition, % at 5 µM | hit rate 0.86% among 360,000;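 active means at least 50% inhibition at 5 µM, scaled per plate between neutral and stimulator controls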;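 further: PAF is a Pseudomonas aeruginosa culture filtrate used as stimulus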
# Peg3 prom inh = Peg3 promoter activity inhibition. HeLa PEG-Prom luciferase reporter, luminescence, overnight. inhibition, % at 20 µM. hit rate 1.7% among 360,000. AID 588405;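 active means inhibition of at least 50% at 20 µM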
# KKLEB tox = reduces viability of KKLEB cystic fibrosis airway cells; KKLEB CF airway cells viability, ATPlite luminescence, overnight; hits give low values; cells stimulated with P. aeruginosa culture filtrate; activity change (cytotoxicity), % at 5 µM; hit rate 0.36% among 360,000; AID 602141;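 active means corrected activity change at or below -50% at 5 µM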
# HIF-2a inh = blocks HIF-2a reporter activity; 786-0 RCC cells HIF-2a reporter, luciferase luminescence, overnight; inhibition, % at 18.8 µM; hit rate 0.72% among 360,000; AID 624352;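 active means inhibition of the luminescence signal of 40% or more relative to plate controls, in a single-dose primary screen at 18.75 µM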
# ABHD5-PLIN5 inh = ABHD5-PLIN5 protein interaction inhibition. Q00G26+Q8WTS1. Split G. princeps luciferase complementation, luminescence, 4 h. inhibition, % at 4 µM. hit rate 0.78% among 360,000;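 active means inhibition above the mean inhibition across every tested compound plus 3 SD, cut at about 22% in these data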
# Target sequence (Q00G26 whole entry, looked up): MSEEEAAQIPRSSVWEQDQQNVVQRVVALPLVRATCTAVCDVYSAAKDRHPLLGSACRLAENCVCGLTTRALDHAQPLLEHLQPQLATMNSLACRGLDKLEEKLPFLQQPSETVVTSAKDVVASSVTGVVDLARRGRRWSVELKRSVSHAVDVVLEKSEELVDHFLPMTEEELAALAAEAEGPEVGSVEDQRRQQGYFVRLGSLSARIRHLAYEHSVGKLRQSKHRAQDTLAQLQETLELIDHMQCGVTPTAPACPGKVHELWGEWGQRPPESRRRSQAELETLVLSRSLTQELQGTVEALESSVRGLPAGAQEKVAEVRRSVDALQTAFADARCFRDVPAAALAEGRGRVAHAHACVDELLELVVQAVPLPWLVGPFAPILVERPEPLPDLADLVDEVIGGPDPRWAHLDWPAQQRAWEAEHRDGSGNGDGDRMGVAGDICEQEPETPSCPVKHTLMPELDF
# Target sequence (Q8WTS1 whole entry, looked up): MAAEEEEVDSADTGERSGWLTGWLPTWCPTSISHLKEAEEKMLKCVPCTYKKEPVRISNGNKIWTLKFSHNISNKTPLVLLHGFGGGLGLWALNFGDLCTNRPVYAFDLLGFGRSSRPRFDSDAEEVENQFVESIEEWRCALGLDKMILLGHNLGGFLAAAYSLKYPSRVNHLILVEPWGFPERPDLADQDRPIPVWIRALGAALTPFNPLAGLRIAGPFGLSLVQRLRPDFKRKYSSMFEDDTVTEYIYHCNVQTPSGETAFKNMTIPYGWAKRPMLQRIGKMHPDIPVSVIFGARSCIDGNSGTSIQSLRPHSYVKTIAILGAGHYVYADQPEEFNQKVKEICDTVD
# A number is an active result; n = inactive; x = no result shown.
SMILES,MITF TRPM1 inh,CF NFkB block,Peg3 prom inh,KKLEB tox,HIF-2a inh,ABHD5-PLIN5 inh
COc1ccc(C(CCNCc2ccc(OC(C)C)cc2)c2ccccc2OC)cc1 (stereo unspecified),87,n,102,n,n,n
COc1ccc(NC(=S)Nc2ccc3nsnc3c2)cc1,n,n,n,n,n,23
CC1CCCC(C)N1C(=S)SCC(=O)O (stereo unspecified),n,n,n,n,n,n
COc1ccc(C(CCN(Cc2ccc(OC)c(OC)c2)C(C)=O)c2ccccc2)cc1 (stereo unspecified),n,n,n,n,n,n
O=S(=O)(CC=CCS(=O)(=O)c1ccccc1)c1ccccc1,n,n,n,n,n,n
CCOc1ccc(C(=O)O/N=C(\N)c2ccccn2)cc1OCC,n,n,n,n,n,n
O=C(OCC12CC3CC(CC(C3)C1)C2)c1ccc(NCc2cc(O)ccc2O)cc1,n,58.5,n,n,81.0,n
CC1CCCCN1S(=O)(=O)c1ccc(S(=O)(=O)N2CCN(c3ccccc3)CC2)cc1 (stereo unspecified),n,n,59,n,n,n
COc1ccc(-c2nn(-c3ccccc3)cc2CNC[C@H]2O[C@@H](n3cnc4c(=O)[nH]c(N)nc43)[C@H](O)[C@@H]2O)cc1,x,n,n,n,n,n
COc1ccc(Cl)cc1NC(=O)CSC1=NN2CCCC(=O)N=C2S1,n,n,n,n,n,n
CCCCNCC(O)(c1ccc(Cl)cc1)c1ccc(Cl)cc1,n,n,63,n,n,n
Cc1ccnc(N/C=C(/NC(=O)c2ccccc2)C(=O)NN)n1,n,n,n,n,n,n
NS(=O)(=O)c1ccc(NC2=CC(=O)C(=O)c3ccccc32)cc1,78,94,n,n,n,n
Cc1ccccc1OCC(=O)N/N=C/c1ccncc1,n,n,n,n,n,22.8
Cc1ccc(N=N/C(=C\O)C(=O)c2ccc(Cl)cc2)cc1,n,76,75,-57,n,n
CC(=O)CSc1ccc(-c2nc3ccccc3[nH]2)cn1,n,n,n,n,n,n
COc1ccc(/C=C2\SC(=S)N(CCC(=O)NCCCn3ccnc3)C2=O)cc1,n,n,n,n,40.2,n
CC(C1CC1)N(Cc1ccccc1)C(=S)Nc1ccccc1Cl (stereo unspecified),n,n,n,n,n,n
Cc1cc(NC(=O)NC(=O)c2ccccc2F)no1,n,n,n,n,n,n
COc1cc2c(cc1OC)CN(C(=O)CNS(=O)(=O)c1ccc(C)c(C)c1)CC2,n,n,n,n,n,n
CC(C)(C)C1=CC(=O)C(=O)C(C(C)(C)C)=C1,x,n,73,n,42,n
O=C(O)CSc1nnc(COc2cccc3ccccc23)n1Cc1ccccc1,n,n,n,n,n,n
O=C(CN1C(=O)NC(CCc2ccccc2)C1=O)Nc1cccc(Br)c1 (stereo unspecified),n,n,n,n,n,n
CC1(C)S[C@@H]2C(C(=O)OCc3ccccc3)NC(=O)N2C1C(=O)OCc1ccccc1 (stereo partly specified),n,n,n,n,n,n
O=C(Nc1ccc(Cl)c(S(=O)(=O)N2CCOCC2)c1)c1ccc(OCC2CCCO2)cc1 (stereo unspecified),72,n,103,n,n,n
SMILES,MITF TRPM1 inh,CF NFkB block,Peg3 prom inh,KKLEB tox,HIF-2a inh,ABHD5-PLIN5 inh
CC(OC(=O)CCN1C(=O)C2CC=CCC2C1=O)C(=O)Nc1cccc(C#N)c1 (stereo unspecified),n,n,n,n,n,n
Cc1ccn2c(Cc3ccccc3)c(-c3ccc(F)cc3)nc2c1,x,n,n,n,n,n
O=C(/C=C\Nc1cccc(F)c1)c1cccs1,n,n,n,n,n,n
Cc1cc(C(C#N)c2ccc(Cl)cc2)c(Cl)cc1NC(=O)c1cc(I)cc(I)c1O (stereo unspecified),n,62,n,n,n,n
COc1ccc(/C=C/C(=O)N2CCN(c3ccccc3)CC2)cc1S(=O)(=O)N1CCOCC1,n,n,n,n,n,n
Cn1c(=O)c2c(SCC(=O)N3CCCc4ccccc43)nc(CC(C)(C)C)nc2n(C)c1=O,n,n,n,n,53.3,n
O=C(CCN1C(=O)/C(=C/c2ccc3c(c2)OCO3)SC1=S)Nc1ccc(C(=O)O)cc1,n,n,n,n,n,n
COC(=O)C1=C(\O)CCCC/C=C\1C(=O)O,n,n,n,n,n,22
Cc1ccc(CN2C(=O)[C@@H]3Cc4c([nH]c5ccccc45)C(C)(C)N3C2=O)cc1,x,n,n,n,n,n
Brc1ccc(-c2nc(N/N=C/c3cccnc3)c3ccccc3n2)cc1,n,n,n,-70,n,n
Clc1ccccc1-c1ccc2ncnc(NCc3ccc4c(c3)OCO4)c2c1,n,n,n,n,n,n
Cc1cccc(NC(=O)CSc2nc(C)c(CC(=O)c3ccc(Br)cc3)c(C)c2C#N)c1C,76,n,71,n,n,n
O=C(NCc1cccs1)C1CCCN1C(=O)Nc1ccccc1[N+](=O)[O-] (stereo unspecified),n,n,n,n,n,n
COc1ccc(CC(=O)NC(c2ccccc2)c2ccc(C)cc2)c(OC)c1 (stereo unspecified),n,n,n,n,n,n
O=C(NCc1ccccc1Cl)c1ccc2nc([C@@H]3O[C@H](CO)[C@@H](O)[C@H]3O)[nH]c2c1,x,n,n,n,n,n
Nc1nc(N)c2cc(CNc3ccc(Cl)c(Cl)c3)ccc2n1,x,n,110,n,n,n
CCOc1ccc(C(=O)Nc2cccc(-c3nc4cccnc4o3)c2)cc1Cl,n,n,90,n,n,n
O=C(O)c1cccc(-c2noc(-c3cccc(Cl)c3)n2)c1,91.9,n,53.5,n,78.9,n
CCN(CC)C(=O)CSc1nnc2nnc3cc(Cl)ccc3n12,72.5,n,n,n,n,n
Cc1oc(=O)c(NC(=O)c2ccccc2)cc1C(=O)c1ccccc1,n,n,n,n,n,22.7
CN(CC(=O)Nc1c(Cl)cccc1Cl)C(=O)CCC(=O)c1ccccc1,n,n,n,n,n,n
O=C(/C=C/c1ccc(S(=O)(=O)N2CCOCC2)cc1)N1CCN(c2ccccc2)CC1,n,n,66,n,n,n
Cc1ccc(CN(Cc2cc3cccc(C)c3[nH]c2=O)C(=S)NCCCN(C)C)cc1,n,n,87,n,n,n
CCN(CC)S(=O)(=O)c1ccc(N2CC(C(=O)NCCc3c[nH]c4ccccc34)CC2=O)cc1 (stereo unspecified),n,n,n,n,n,n
Cc1cc(NC2=CC(=O)C(=O)c3ccccc32)no1,84,86,n,n,n,n
